Results filed as inconclusive are left out. Where a call stands in place of a potency, no number is given. Calls of active or inactive are those of the source. The call rests on the fitted dose curve; in most records, active means well fitted curve in the direction sought with a large enough effect in the repeat runs; inconclusive means weak or mixed curves; inactive means no such curve, though single readings can be large; an effect the other way counts as inactive or inconclusive.

Consider 30 compounds from PubChem BioAssay (Tox21).
Potency means the concentration at half of the fitted maximal effect.

One experiment in a line: A CellTox Green Cytotoxicity Assay to monitor cytotoxicity in HEK293 cells - 16 hour (AID 1224888). Further: nearly all actives have a fitted effect of over 35% in size. Conditions: CellTox Green fluorescence; series mostly up to 76.8 µM. In short, it runs like this:
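Cells (HEK293, 600/well) and dye reagent are dispensed together. After 5 h at 37 C, 23 nL compound is pinned in. Plates stay at 37 C for 40 h with fluorescence read at 0h, 8h, 16h, 24h, 32h and 40h.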
Turning to `CN(C)CCCOC1(Cc2ccccc2)CCCCCC1`, the Potency entry is “inactive”.

On to `Oc1c(Cl)cc(Cl)c2cccnc12`, for which the Potency result was “inactive”.

On to `O=C1CCCCCN1SSN1CCCCCC1=O`, for which the Potency entry was “inactive”.

Consider `O=C(c1ccc(O)cc1O)c1ccc(O)cc1O`, for which the Potency result is “inactive”.

With `OCCN1CCN(CC/C=C2/c3ccccc3Sc3ccc(C(F)(F)F)cc32)CC1`, the Potency was 26.8 µM (active).

As for `Nc1ccc2cc(S(=O)(=O)O)cc(O)c2c1N=Nc1ccccc1C(F)(F)F`, the Potency result was “inactive”.

On to `C1CCCC1`, for which the Potency result is “inactive”.

As to `Oc1cc2ccccc2c2ccccc12`, the Potency result is “inactive”.

A further experiment can be described thus: qHTS RealTime-Glo MT Cell Viability Assay in HepG2 cells - 0 hour (AID 1224889). Further: nearly all actives have a fitted effect of over 50% in size. The settings on record: RealTime-Glo luminescence; series mostly up to 76.8 µM. Put shortly:
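HepG2 suspension premixed with RealTime-Glo reagents is plated at 600 cells per well and left 5 h at 37 C/5% CO2. Compounds in DMSO then go in, and bioluminescence reflecting viable cell number is recorded over 40 h.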
(In general: qHTS replaces the single test concentration by a dilution series.)
On to `CC(C)(C)C(=O)OCOC(=O)[C@@H]1N2C(=O)[C@@H](NC(=O)[C@H](N)c3ccccc3)[C@H]2SC1(C)C`, for which the Potency entry is “inactive”.

Turning to `O=[N+]([O-])c1ccccc1Nc1ccccc1`, the Potency result was “inactive”.

On to `CC(C)(C)c1ccc(C(=O)O)cc1`, for which the Potency result is “inactive”.

For `CCCCCCCC(=O)[O-].CCCCCCCC(=O)[O-].[Zn+2]`, the Potency result was “inactive”.

For `CCCCCCCCCCC=O`, the Potency result was “inactive”.

`C[C@H](CCC(=O)O)[C@H]1CC[C@H]2[C@@H]3CC[C@@H]4C[C@H](O)CC[C@]4(C)[C@H]3CC[C@]12C`: the Potency entry was “inactive”.

With `NC(=NCCCCCCN=C(N)/N=C(\N)Nc1ccc(Cl)cc1)/N=C(\N)Nc1ccc(Cl)cc1`, the Potency entry was “inactive”.

On to `COc1cccc(N)c1`, for which the Potency result was “inactive”.

Take `CCCCCCCC/C=C/CCCCCCCC1=NCCN1CCO`: the Potency entry is “inactive”.

`O=C1C=CC(=O)N1c1ccc(Cc2ccc(N3C(=O)C=CC3=O)cc2)cc1`: the Potency result is “inactive”.

`O=C1C=CC(=O)N1`: the Potency entry was “inactive”.

As for `CCCCCCCC/C=C\CCCCCCCCOCCO`, the Potency entry is “inactive”.

With `Cc1cc(O)c(C(C)(C)C)cc1Sc1cc(C(C)(C)C)c(O)cc1C`, the Potency result is “inactive”.

For `NNC(=O)c1cccc(C(=O)NN)c1`, the Potency entry is “inactive”.

Consider `C=CC(=O)OCC(CO)(COCC(COC(=O)C=C)(COC(=O)C=C)COC(=O)C=C)COC(=O)C=C`, for which the Potency entry was “inactive”.

With `CC[C@H]1O[C@]2(CC[C@@H]1C)C[C@@H]1C[C@@H](C/C=C(\C)C[C@@H](C)/C=C/C=C3\CO[C@@H]4[C@H](O)C(C)=C[C@@H](C(=O)O1)[C@]34O)O2`, the Potency entry was “inactive”.

Take `CN(C)[C@@H]1C(=O)C(C(N)=O)=C(O)[C@@]2(O)C(=O)C3=C(O)c4c(O)ccc(Cl)c4[C@@H](O)[C@H]3C[C@@H]12`: the Potency entry is “inactive”.

For `CC(=O)N1CCN(c2ccc(OC[C@H]3CO[C@](Cn4ccnc4)(c4ccc(Cl)cc4Cl)O3)cc2)CC1`, the Potency was 24.5 µM (active).

Regarding `COc1ccc(C(=O)/C(Br)=C\C(=O)O)cc1`, the Potency result is “inactive”.

On to `CN(C)CCCOC1(Cc2ccccc2)CCCCCC1`, for which the Potency entry is “inactive”.

`Oc1c(Cl)cc(Cl)c2cccnc12`: the Potency entry is “inactive”.

Consider `O=C1CCCCCN1SSN1CCCCCC1=O`, for which the Potency result was “inactive”.

Consider `Nc1ccc2cc(S(=O)(=O)O)cc(O)c2c1N=Nc1ccccc1C(F)(F)F`, for which the Potency result is “inactive”.

`CN(C)[C@@H]1C(=O)C(C(N)=O)=C(O)[C@@]2(O)C(=O)C3=C(O)c4c(O)cccc4C[C@H]3C[C@@H]12`: the Potency entry is “inactive”.

As to `CCCC(c1cc(C(C)(C)C)c(O)cc1C)c1cc(C(C)(C)C)c(O)cc1C`, the Potency entry was “inactive”.

For `Oc1cc2ccccc2c2ccccc12`, the Potency result was “inactive”.

Consider `Clc1ccccc1C(c1ccccc1)(c1ccccc1)n1ccnc1`, for which the Potency entry is “inactive”.
